Assay outcomes as filed in PubChem BioAssay.
CASP6 VEID inh = inhibitors of human caspase-6; P55212; purified caspase-6, Z-VEID-R110 cleavage fluorescence; inhibition, % at 12.5 µM; hit rate 0.53% among 350,000; AID 686996;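 active = mean inhibition across replicates at least about 35%, with every replicate also reaching that limit, limit read from the data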;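 note: 0% = median of neutral control wells and 100% = no fluorescence left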
HDAC3 inh = blocks human histone deacetylase 3; recombinant HDAC3, fluorogenic peptide/trypsin coupled, fluorescence; hit rate 0.15% among 320,000; inhibition, % at 8.3 µM; in the data active = inhibition above about 26%, passing the limit was not always enough
C-LANA FP = blocks KSHV LANA C-terminal domain binding to DNA; MBP-C-LANA/FAM-LBS DNA binding, fluorescence polarization; inhibition, % at 9 µM; hit rate 0.078% among 340,000;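 active = highest replicate inhibition at or above 60% at 9 µM, even if other replicates fall short; inactive = all replicates below 60% inhibition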;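 note: 0% = neutral control wells and 100% = 4 µM acridine orange control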
NSD2 inh = NSD2 (human) methyltransferase inhibition | O96028 | NSD2 peptide methylation, AlphaScreen, 120 min | inhibition, % at 12.5 µM | hit rate 0.54% among 310,000 | AID 743445; in the data active = inhibition above about 50%
Keap1 Nrf2 FP = Keap1-Nrf2 (human) interaction inhibition. Q14145. inhibition, % at 9.4 µM. hit rate 0.15% among 340,000. Keap1 Kelch-Nrf2 peptide fluorescence polarization, 1536-well; in the data active = inhibition above about 12%;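 note: human Keap1 Kelch domain with fluorescein labeled Nrf2 9mer peptide probe; 0% = neutral control wells and 100% = peptide positive control; higher means more block of Keap1 binding to Nrf2 peptide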
Glyco luc inh = blocks N-linked glycosylation in D54 reporter cells; D54 ERlucT glycosylation luciferase reporter, 24 h; percent of 100 nM tunicamycin response; reporter increase, % at 12.5 µM; hit rate 0.23% among 360,000;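 active = mean luciferase reporter signal, scaled so untreated is 0 and the glycosylation-blocking control 100, at or above a set limit in every replicate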;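 note: luciferase carries N-glycosylation sites so blocking glycosylation raises the light; 0% = median of neutral control wells and 100% = median of 100 nM tunicamycin wells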
The depositor's hits bear a star; · = no result given. Rows were chosen to be rich in hits. Some 1.1% of all compounds tested hit in one or more screens of this group.

SMILES | CASP6 VEID inh | HDAC3 inh | C-LANA FP | NSD2 inh | Keap1 Nrf2 FP | Glyco luc inh
CC(=O)c1ccc(N2CCN(S(=O)(=O)c3ccc4c(c3)NC(=O)CC(=O)N4)CC2)cc1 | 8 | 1 | -1 | -8 | 3 | 2
CCN(CC)CCNc1ccc(CO)c2sc3ccccc3c(=O)c12 | 7 | 6 | -6 | · | -7 | 21
COc1ccccc1C(=O)Cc1ccccc1 | -1 | · | 0 | -1 | 0 | -2
N#CCC(CNc1ncc(C(F)(F)F)cc1Cl)OC(=O)c1cccc([N+](=O)[O-])c1 (stereo unspecified) | · | 19 | 0 | -3 | -7 | 29*
O=C(C[C@H]1C=C[C@H](NC(=O)C2CCC2)[C@H](CO)O1)NCC1CC1 | -2 | · | · | · | · | ·
CN(C)N=Nc1nc[nH]c1C(N)=O | -3 | 3 | 1 | · | -1 | -5
CN(C)C(=O)c1cccc(-c2ccc(C3[C@H]4CNC[C@@H]3N4Cc3ccccn3)cc2)c1 (stereo partly specified) | -6 | · | · | · | · | ·
Cc1ccc(C(=O)O/N=C(\c2ccccc2)c2ccncc2)cc1 | 0 | 36* | 1 | 1 | -6 | 0
CCS(=O)(=O)Nc1ccc2c(c1)C(=O)N(C)[C@H]1CC[C@@H](CC(=O)NCCCN3CCOCC3)O[C@H]1CO2 | -5 | · | · | · | · | ·
C[C@@H]1CN([C@@H](C)CO)C(=O)Cc2cc(NC(=O)Nc3ccccc3)ccc2O[C@@H]1CN(C)S(C)(=O)=O | 0 | · | · | · | · | ·
COCC(=O)N1CCCCN2[C@H](CO)[C@@H](c3ccc(-c4cccc(C)c4)cc3)[C@@H]2C1 | -2 | · | · | · | · | ·
S=C(NCc1ccco1)NCc1ccco1 | 52* | · | 3 | 2 | 2 | 1
CCOC(=O)C1CCN(Cc2ccc(OC)c(C)c2OC)CC1 | · | -1 | -1 | 0 | -2 | 3
C=C(C)C(=O)Nc1cccc(C2=NOC3(C2)C[C@@H](C(N)=O)N(C(=O)CCCCC)C3)c1 (stereo partly specified) | 59* | 1 | 59 | · | -3 | ·
C/C(=N\NC(=O)c1cc(-c2ccccn2)nc2ccccc12)c1cccc([N+](=O)[O-])c1 | 3 | 6 | 98* | 1 | -6 | 1
C/C(=N\NC(=O)c1ccccc1O)C1CC1 | 42* | 1 | 2 | -3 | 0 | -10
COCC(=O)OC/C(O)=C(\C#N)c1nc2ccccc2[nH]1 | -4 | · | -1 | 2 | -1 | 32*
C=CC(=O)N1C/C(=C/c2ccc(F)cc2)C(=O)/C(=C\c2ccc(F)cc2)C1 | 78* | · | 17 | 3 | -2 | -18
O=C(Oc1ccc(=O)n(-c2ccccc2)n1)c1ccc(Cl)cc1 | · | 17 | 1 | 0 | -15 | 0
O=C1Nc2ccc(Br)cc2C1=Nc1cccnc1 | 7 | · | · | 67* | · | 6
O=c1c(OC2OC(CO)C(O)C(O)C2OC2OC(CO)C(O)C(O)C2O)c(-c2ccc(O)cc2)oc2cc(O)cc(O)c12 (stereo unspecified) | 46* | 4 | 12 | · | -3 | 3
CC(C)C[C@H](NC(=O)c1[nH]cnc1C(=O)N[C@@H](Cc1ccccc1)C(=O)OC(C)(C)C)C(=O)OC(C)(C)C | -4 | -6 | 1 | · | -9 | -3
O=C(CCNC(=O)C1CCN(S(=O)(=O)c2ccc(F)cc2)CC1)NCc1ccc(F)cc1 | -2 | 5 | 0 | -13 | -5 | 2
CC(=O)c1cccc(OCC(=O)N(C)CC(=O)NCc2ccco2)c1 | 49* | -1 | 33 | 6 | -12 | 0
COc1cc(/C=C2\C(=N)N3N=C(S(C)(=O)=O)SC3=NC2=O)ccc1OS(=O)(=O)c1ccc(C)cc1 | 50* | 0 | 2 | 18 | 0 | 4
SMILES | CASP6 VEID inh | HDAC3 inh | C-LANA FP | NSD2 inh | Keap1 Nrf2 FP | Glyco luc inh
S=c1[nH]nc(-c2cccnc2)n1/N=C/C=C/c1ccco1 | 39* | -5 | 6 | 6 | 6 | 3
O=C1Cc2c([nH]c3ccc([N+](=O)[O-])cc23)-c2ccccc2N1 | 2 | · | 2 | · | -4 | 88*
CCCNC(=O)N(C)C[C@H]1Oc2cc(-c3ccncc3)ccc2S(=O)(=O)N([C@@H](C)CO)C[C@H]1C | -4 | · | · | · | · | ·
CC1(C)N([O-])c2cc([N+](=O)[O-])ccc2[N+]1=O | 38* | 9 | · | 85* | · | ·
CS(=O)(=O)c1ccc(Nc2nc(C(N)COCc3ccccc3)cs2)cc1 (stereo unspecified) | 46* | · | · | 3 | · | 3
O=S(=O)(O)c1cc(O)c2ccc(Nc3ccccc3)cc2c1 | 95* | · | 92* | 105* | 3 | 0
C[C@H](CO)N1C[C@H](C)[C@H](CN(C)Cc2ccccc2)Oc2ccc(NS(=O)(=O)c3cccs3)cc2CC1=O | 1 | · | · | · | · | ·
C[C@@H]1CCCCO[C@@H](CN(C)C)[C@@H](C)CN([C@H](C)CO)C(=O)c2cc(NS(=O)(=O)c3cn(C)cn3)ccc2O1 | 1 | · | · | · | · | ·
COc1cc(/C=C2\SC(=S)N(CC(=O)O)C2=O)ccc1OS(=O)(=O)c1ccc(C)cc1 | 41* | 10 | 0 | 3 | 8 | 0
CCN1C(=O)c2cccc3c(S(=O)(=O)Nc4ncccc4C)ccc1c23 | · | 5 | 4 | · | 1 | 12
COC(=O)c1ccc(C)c(NC(=O)CN(c2cc(OC)ccc2OC)S(C)(=O)=O)c1 | · | 2 | 1 | 4 | 5 | 74*
O=C1c2cccnc2C(=O)N1CO | · | 1 | 0 | 1 | 4 | 2
CCn1c2ccccc2c2cc(NC(=O)CNCc3ccccc3OC)ccc21 | 0 | 5 | 0 | -7 | -4 | 29*
O=C(O)C/C(=C\c1cc(Cl)c2c(c1)OCO2)c1nc2ccccc2s1 | 60* | -8 | 2 | 8 | -8 | 1
CCOc1ccc(C2=Nn3c(nnc3-c3ccccc3OC)SC2)cc1 | · | 18 | 1 | 8 | 0 | 10
COc1cc(/C=C2\C(=N)N3N=C(S(C)(=O)=O)SC3=NC2=O)cc(OC)c1OCCOc1ccccc1C | 42* | 10 | 5 | 22 | 2 | 2
CN(C)CCNC(=O)c1ccc(CS(=O)(=O)c2c(Cl)cccc2Cl)o1 | -48 | 3 | -1 | · | -3 | -3
O=C(Nc1ccc2c(c1)OCO2)C1Cc2c(-c3ccc4c(c3)OCO4)ccnc2O1 (stereo unspecified) | 65* | · | · | 7 | · | 13
C[C@@H]1CCCCO[C@@H](CN(C)Cc2ccc(C(F)(F)F)cc2)[C@@H](C)CN([C@H](C)CO)C(=O)c2cc(NC(=O)Nc3ccc4c(c3)OCO4)ccc2O1 | 3 | · | · | · | · | ·
O=C(C1CCC1)N1C[C@H]2[C@@H](c3ccccc31)[C@H](CO)N2C(=O)c1ccccc1 | 0 | · | · | · | · | ·
O=Cc1ccc(Oc2nc(Cl)ncc2F)cc1 | 42* | 1 | 3 | -1 | 2 | 4
CCc1ccc(S(=O)(=O)Nc2cc3c(cc2C)n(C)c(=O)n3C)cc1 | 0 | 2 | -1 | -1 | -1 | 46*
